From PubChem BioAssay (EPA / NIEHS)
Records with an inconclusive call do not appear. Active and inactive are the calls of the source. The calls were made as follows, unless noted: active = hit-call score of the fitted dose curve at least 0.9, where 1 is the maximum; inactive = score below 0.9.

How the values were obtained:
[1] = target: Paired box protein Pax-6 (Homo sapiens) (UniProt P26367); assay: ATG_Pax6_CIS: Attagene CIS-FACTORIAL HepG2 Assay for human Paired Box 6 (PAX6) (AID 2282956); conditions: HepG2 CIS-FACTORIAL PAX6 reporter transcription, RNA readout; actives raise or lower the signal
Summary of the method: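 After twenty-four hours of chemical exposure, transfected HepG2 cells are harvested for RNA. Cis-promoter reporter transcripts are amplified, fluorescently labelled and sized by capillary electrophoresis, with gain and loss of signal scored against DMSO.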

[2] = ATG_PXRE_CIS: Attagene CIS-FACTORIAL HepG2 Assay for human Pregnane X Receptor Element (PXRE) (AID 2282957); conditions: HepG2 Attagene CIS-FACTORIAL PXRE reporter, mRNA; actives raise or lower the signal
Summary of the method: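 Cells: HepG2, transiently transfected reporter units under cis promoter control. Exposure: 24 h. Detection: reporter mRNA via RT-PCR/CE fluorescence; bidirectional fitting, DMSO-referenced.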

[3] = ATG_RORE_CIS: Attagene CIS-FACTORIAL HepG2 Assay for human RAR-related Orphan Receptor Element (RORE) (AID 2282959); conditions: HepG2 Attagene cis-factorial RORE reporter, mRNA; actives raise or lower the signal
Summary of the method: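 A 24-hour exposure of transfected HepG2 hepatoma cells precedes RNA isolation and reporter RT-PCR. Labeled products are digested with HpaI and resolved by capillary electrophoresis, with gain or loss of signal scored relative to DMSO.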

[4] = ATG_Sox_CIS: Attagene CIS-FACTORIAL HepG2 Assay for human SRY-box transcription factor (SOX) (AID 2282960); conditions: HepG2 Attagene cis-factorial SOX reporter, mRNA; actives raise or lower the signal
Summary of the method: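 HepG2, cis reporter units, 24 h exposure. Reporter mRNA: RT-PCR → FAM labelling → HpaI → CE fluorescence. Bidirectional fit vs DMSO.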

[5] = ATG_SREBP_CIS: Attagene CIS-FACTORIAL HepG2 Assay for human Sterol Regulatory Element Binding (SREBP) (AID 2282962); conditions: HepG2 Attagene cis-factorial SREBP reporter, mRNA; actives raise or lower the signal
Summary of the method: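 Twenty-four hours after chemical dosing of transfected HepG2 cultures, reporter RNA was converted to cDNA, amplified, end-labelled with 6-FAM and resolved by capillary electrophoresis. Responses were fitted relative to DMSO.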

[6] = target: Signal transducer and activator of transcription 3 (Homo sapiens) (UniProt P40763); assay: ATG_STAT3_CIS: Attagene CIS-FACTORIAL HepG2 Assay for human Signal Transducer and Activator of Transcription 3 (STAT3) (AID 2282963); conditions: HepG2, Attagene cis-factorial STAT3 reporter transcription; actives raise or lower the signal
Summary of the method: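 HepG2 cells transiently transfected with cis-element-driven multiple reporter transcription units; after 24 h chemical exposure, reporter mRNA measured by RT-PCR, 6-FAM primer-extension labelling, HpaI digestion and capillary electrophoresis. Bidirectional fitting versus DMSO baseline.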

[7] = ATG_TA_CIS: Attagene CIS-FACTORIAL HepG2 Assay for human TA Basal Promoter (AID 2282964); conditions: HepG2 Attagene CIS-factorial TA basal promoter reporter; actives raise or lower the signal
Summary of the method: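 Background internal-marker endpoint from a 52-component HepG2 cis-reporter panel. Cells treated 24 h; reporter transcripts quantified via RT-PCR and CE fluorescence against DMSO baseline.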

[8] = ATG_TCF_b_cat_CIS: Attagene CIS-FACTORIAL HepG2 Assay for human T-Cell-Factor with beta-catenin (TCF/b-cat) (AID 2282965); conditions: HepG2 TCF/beta-catenin cis-reporter transcription, actives raise or lower the signal
Summary of the method: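 In this cis-format system, transfected HepG2 cells report endogenous transcription factor activity. Readout after 24 h exposure is reporter transcript abundance from RT-PCR and capillary electrophoresis, analysed for gain or loss of signal versus DMSO.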

[9] = ATG_TAL_CIS: Attagene CIS-FACTORIAL HepG2 Assay for human TAL Basal Promoter (AID 2282966); conditions: HepG2 Attagene cis-factorial TAL promoter reporter; actives raise or lower the signal;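 also: background control endpoint measuring basal TAL promoter reporter mRNA not a specific factor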
Summary of the method: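 RT-PCR plus capillary electrophoresis quantifies reporter mRNA induction in transiently transfected HepG2 cells after 24 h chemical treatment. DMSO serves as negative control and baseline for bidirectional fitting.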

[10] = ATG_TGFb_CIS: Attagene CIS-FACTORIAL HepG2 Assay for human Transforming Growth Factor (TGF) (AID 2282967); conditions: HepG2 Attagene CIS TGFb reporter, mRNA transcription; actives raise or lower the signal
Summary of the method: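 Liver HepG2 line, cis-factorial reporter panel, 24 h dosing. Quantitation: RT-PCR products labeled with 6-FAM, cut with HpaI, resolved by capillary electrophoresis; DMSO-referenced bidirectional analysis.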

[11] = ATG_VDRE_CIS: Attagene CIS-FACTORIAL HepG2 Assay for human Vitamin D Receptor Element (VDRE) (AID 2282968); conditions: HepG2 VDRE cis-reporter transcription, actives raise or lower the signal
Summary of the method: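 HepG2 cells transiently transfected with cis-element reporter units, dosed 24 h; reporter mRNA measured by RT-PCR, 6-FAM labeling, HpaI digestion and capillary electrophoresis. Activity fitted bidirectionally against DMSO baseline.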

[12] = ATG_M_19_TRANS: Attagene TRANS-FACTORIAL HepG2 Assay for M19 Transcription Factor (Internal Marker) (AID 2282974; active = hit-call score of the fitted dose curve at least 0.9, where 1 is the maximum); conditions: HepG2 Attagene TRANS-FACTORIAL M19 internal marker reporter
Summary of the method: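 Transfected HepG2 (GAL4-UAS MRTUs), 24 h compound, TriZol RNA, DNase-treated RT, reporter PCR, FAM label, HpaI digest, CE fluorescence; gain vs DMSO.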

[13] = target: Transcription factor Sp1 (Homo sapiens) (UniProt P08047); assay: ATG_Sp1_CIS: Attagene CIS-FACTORIAL HepG2 Assay for human Specificity Protein 1 (Sp1) (AID 2282961); conditions: HepG2 Sp1 cis-reporter transcription, actives raise or lower the signal
Summary of the method: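 Liver-derived HepG2 cells, cis-element reporter library, 24 h treatment; RNA isolated, cDNA amplified with reporter-specific primers, FAM-labeled fragments sized on capillary analyzer. DMSO baseline, bidirectional curve fit.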

[14] = target: Steroid hormone receptor ERR1 (Homo sapiens) (UniProt P11474); assay: ATG_ERRa_TRANS: Attagene TRANS-FACTORIAL HepG2 Assay for human Estrogen-Related Receptor alpha (ERRa) (AID 2282971; active = hit-call score of the fitted dose curve at least 0.9, where 1 is the maximum); conditions: HepG2 Attagene TRANS reporter, ERRa transactivation
Summary of the method: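 Reporter transcripts from ERRa-Gal4 chimera activity measured in transiently transfected human HepG2 cells 24 hours after dosing, using RT-PCR with 6-FAM primer extension, HpaI digestion and capillary electrophoresis; DMSO is baseline.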

[15] = target: X-box-binding protein 1 (Homo sapiens) (UniProt P17861); assay: ATG_Xbp1_CIS: Attagene CIS-FACTORIAL HepG2 Assay for human X-box Binding Protein 1 (XBP1) (AID 2282972); conditions: HepG2 XBP1 cis-element reporter, Attagene multiplex; actives raise or lower the signal
Summary of the method: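 After a 24-hour chemical exposure of HepG2 cells carrying cis-regulated reporters, reporter mRNA levels are assessed. Quantification uses RT-PCR, 6-FAM labelling and capillary electrophoresis. Gain- or loss-of-signal is fitted against DMSO.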

[16] = ATG_GAL4_TRANS: Attagene TRANS-FACTORIAL HepG2 Assay for GAL4 (Internal Marker) (AID 2282976; active = hit-call score of the fitted dose curve at least 0.9, where 1 is the maximum); conditions: HepG2 Attagene TRANS GAL4 internal marker reporter
Summary of the method: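 In transfected human HepG2 liver cells dosed 24 h, GAL4 reporter mRNA serves as a baseline marker. Detection by RT-PCR with fluorescent capillary electrophoresis, activity fitted upward relative to DMSO.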

[17] = target: Estrogen-related receptor gamma (Homo sapiens) (UniProt P62508); assay: ATG_ERRg_TRANS: Attagene TRANS-FACTORIAL HepG2 Assay for human Estrogen-Related Receptor gamma (ERRg) (AID 2282977; active = hit-call score of the fitted dose curve at least 0.9, where 1 is the maximum;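 also: hits increase reporter signal over DMSO so potencies reflect activators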); conditions: HepG2 Attagene TRANS reporter, ERRg transactivation
Summary of the method: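 HepG2 cells transiently transfected with multiplexed GAL4-UAS reporter units and chimeric NR-Gal4 constructs were exposed to test chemicals for 24 h. Reporter mRNA was measured by RT-PCR, 6-FAM primer extension, HpaI digestion and capillary electrophoresis; gain-of-signal versus DMSO.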

[18] = target: Nuclear receptor subfamily 1 group I member 3 (Homo sapiens) (UniProt Q14994); assay: ATG_CAR_TRANS: Attagene TRANS-FACTORIAL HepG2 Assay for human Constitutive Androstane Receptor (CAR) (AID 2282969; active = hit-call score of the fitted dose curve at least 0.9, where 1 is the maximum;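 also: activators raise reporter mRNA above DMSO so AC50 marks induction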); conditions: HepG2 Attagene TRANS-FACTORIAL CAR reporter
Summary of the method: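 HepG2 cells transiently transfected with multiplexed GAL4-UAS reporter units expressing chimeric NR-Gal4 proteins; compound exposure 24 h. Reporter mRNA measured by RT-PCR, 6-FAM labelling, HpaI digestion and capillary electrophoresis; gain-of-signal fitted against DMSO baseline.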

[19] = target: Glucocorticoid receptor (Homo sapiens) (UniProt P04150); assay: ATG_GR_TRANS: Attagene TRANS-FACTORIAL HepG2 Assay for human Glucocorticoid Receptor (GR) (AID 2282978; active = hit-call score of the fitted dose curve at least 0.9, where 1 is the maximum;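 also: activators score as hits since higher reporter transcript over DMSO is fitted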); conditions: HepG2 Attagene TRANS GR reporter, mRNA transcription
Summary of the method: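 After 24 h incubation with test chemical, transfected HepG2 cells were lysed for RNA; reporter cDNA was amplified, FAM-labelled, HpaI-digested and sized on a capillary analyser. Signal gain relative to DMSO was scored.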

[20] = ATG_PPRE_CIS: Attagene CIS-FACTORIAL HepG2 Assay for human Peroxisome Proliferator-activated Response Element (PPRE) (AID 2282958); conditions: HepG2 PPRE cis-element reporter, Attagene transcription factor profiling; actives raise or lower the signal
Summary of the method: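 PPRE activity in HepG2: transient cis-reporter transfection, 24 h compound incubation, reporter mRNA by RT-PCR and CE fluorescence; gain/loss fitted against DMSO.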

Measured: AC50

Sequence of Signal transducer and activator of transcription 3 (Homo sapiens) (P40763 whole entry, looked up): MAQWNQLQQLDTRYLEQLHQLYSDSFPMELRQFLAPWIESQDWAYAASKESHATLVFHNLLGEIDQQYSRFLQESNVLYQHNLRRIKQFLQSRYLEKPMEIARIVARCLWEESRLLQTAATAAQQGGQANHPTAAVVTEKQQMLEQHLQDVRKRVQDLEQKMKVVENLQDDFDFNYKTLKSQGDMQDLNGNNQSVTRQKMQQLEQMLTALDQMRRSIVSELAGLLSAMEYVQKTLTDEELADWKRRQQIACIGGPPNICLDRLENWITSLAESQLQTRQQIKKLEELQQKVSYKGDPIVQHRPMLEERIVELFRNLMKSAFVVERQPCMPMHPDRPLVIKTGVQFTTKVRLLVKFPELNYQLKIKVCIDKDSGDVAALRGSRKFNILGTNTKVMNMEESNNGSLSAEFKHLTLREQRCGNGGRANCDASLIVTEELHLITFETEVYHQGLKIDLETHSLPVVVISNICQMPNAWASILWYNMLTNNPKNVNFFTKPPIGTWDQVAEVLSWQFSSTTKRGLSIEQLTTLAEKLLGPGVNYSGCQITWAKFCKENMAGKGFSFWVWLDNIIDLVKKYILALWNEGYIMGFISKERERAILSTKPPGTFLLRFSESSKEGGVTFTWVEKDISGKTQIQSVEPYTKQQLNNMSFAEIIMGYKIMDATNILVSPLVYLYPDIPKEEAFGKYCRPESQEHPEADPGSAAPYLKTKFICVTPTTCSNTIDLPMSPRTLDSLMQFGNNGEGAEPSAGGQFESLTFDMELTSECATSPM
Sequence of Glucocorticoid receptor (Homo sapiens) (P04150 whole entry, looked up): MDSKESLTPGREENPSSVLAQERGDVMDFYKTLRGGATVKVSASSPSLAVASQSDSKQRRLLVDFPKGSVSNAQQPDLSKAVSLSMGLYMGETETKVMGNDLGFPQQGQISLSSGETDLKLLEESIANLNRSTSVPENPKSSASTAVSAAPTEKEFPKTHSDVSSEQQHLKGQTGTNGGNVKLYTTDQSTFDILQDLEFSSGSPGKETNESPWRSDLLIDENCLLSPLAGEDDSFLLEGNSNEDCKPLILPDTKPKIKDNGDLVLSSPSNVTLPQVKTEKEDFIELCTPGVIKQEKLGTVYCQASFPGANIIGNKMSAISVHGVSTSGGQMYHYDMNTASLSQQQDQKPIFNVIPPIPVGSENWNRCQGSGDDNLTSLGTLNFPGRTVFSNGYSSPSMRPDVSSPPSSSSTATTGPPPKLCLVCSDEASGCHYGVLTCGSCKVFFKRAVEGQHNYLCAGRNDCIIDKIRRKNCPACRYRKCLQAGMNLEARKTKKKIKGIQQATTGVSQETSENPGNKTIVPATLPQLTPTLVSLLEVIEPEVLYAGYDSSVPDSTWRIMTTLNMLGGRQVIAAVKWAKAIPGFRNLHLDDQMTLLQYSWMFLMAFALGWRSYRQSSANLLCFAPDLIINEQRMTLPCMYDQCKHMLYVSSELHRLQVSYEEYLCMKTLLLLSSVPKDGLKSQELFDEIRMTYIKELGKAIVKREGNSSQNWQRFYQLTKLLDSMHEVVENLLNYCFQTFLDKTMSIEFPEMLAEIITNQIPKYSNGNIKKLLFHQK
Sequence of Paired box protein Pax-6 (Homo sapiens) (P26367 whole entry, looked up): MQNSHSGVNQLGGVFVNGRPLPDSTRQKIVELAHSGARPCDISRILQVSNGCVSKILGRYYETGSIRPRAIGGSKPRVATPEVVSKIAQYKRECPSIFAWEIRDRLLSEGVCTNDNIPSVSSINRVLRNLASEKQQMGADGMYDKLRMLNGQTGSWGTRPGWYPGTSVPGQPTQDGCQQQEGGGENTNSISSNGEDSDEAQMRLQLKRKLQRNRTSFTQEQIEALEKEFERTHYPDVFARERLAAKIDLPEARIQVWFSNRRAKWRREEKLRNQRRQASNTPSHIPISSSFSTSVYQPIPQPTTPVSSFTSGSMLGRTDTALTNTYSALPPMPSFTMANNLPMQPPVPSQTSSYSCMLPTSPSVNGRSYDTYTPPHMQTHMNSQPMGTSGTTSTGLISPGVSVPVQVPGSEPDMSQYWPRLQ
Sequence of Estrogen-related receptor gamma (Homo sapiens) (P62508 whole entry, looked up, the tested form may be a part): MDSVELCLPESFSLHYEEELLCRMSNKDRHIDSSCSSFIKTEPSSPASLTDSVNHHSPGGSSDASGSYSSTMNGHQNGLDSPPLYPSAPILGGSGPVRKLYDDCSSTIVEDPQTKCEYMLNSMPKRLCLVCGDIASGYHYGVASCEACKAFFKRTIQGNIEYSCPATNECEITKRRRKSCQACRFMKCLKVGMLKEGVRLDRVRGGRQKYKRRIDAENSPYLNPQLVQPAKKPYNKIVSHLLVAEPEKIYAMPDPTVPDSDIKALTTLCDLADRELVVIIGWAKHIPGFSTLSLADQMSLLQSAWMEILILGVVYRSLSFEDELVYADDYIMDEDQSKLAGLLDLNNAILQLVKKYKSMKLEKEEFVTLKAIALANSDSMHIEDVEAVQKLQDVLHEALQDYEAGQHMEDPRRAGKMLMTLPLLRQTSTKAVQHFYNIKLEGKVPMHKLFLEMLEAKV
Sequence of X-box-binding protein 1 (Homo sapiens) (P17861 whole entry, looked up): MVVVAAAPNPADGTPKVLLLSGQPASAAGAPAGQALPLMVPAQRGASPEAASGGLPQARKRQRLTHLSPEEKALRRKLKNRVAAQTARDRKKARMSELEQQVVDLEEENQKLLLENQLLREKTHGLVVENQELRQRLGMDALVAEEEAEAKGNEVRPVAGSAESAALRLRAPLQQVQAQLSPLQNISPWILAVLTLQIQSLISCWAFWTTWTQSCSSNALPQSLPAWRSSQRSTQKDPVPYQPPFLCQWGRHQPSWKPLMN
Sequence of Steroid hormone receptor ERR1 (Homo sapiens) (P11474 whole entry, looked up, the tested form may be a part): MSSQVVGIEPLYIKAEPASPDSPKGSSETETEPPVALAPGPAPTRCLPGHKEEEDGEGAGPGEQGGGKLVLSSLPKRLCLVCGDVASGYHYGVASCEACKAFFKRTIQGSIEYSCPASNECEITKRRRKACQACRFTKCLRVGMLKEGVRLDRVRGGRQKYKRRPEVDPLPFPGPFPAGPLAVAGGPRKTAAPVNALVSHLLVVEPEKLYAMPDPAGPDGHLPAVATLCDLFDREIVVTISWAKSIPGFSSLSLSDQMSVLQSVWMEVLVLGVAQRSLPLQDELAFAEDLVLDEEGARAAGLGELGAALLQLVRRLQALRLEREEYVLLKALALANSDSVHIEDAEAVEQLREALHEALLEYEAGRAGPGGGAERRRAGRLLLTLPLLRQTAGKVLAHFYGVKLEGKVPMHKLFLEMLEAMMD
Sequence of Transcription factor Sp1 (Homo sapiens) (P08047 whole entry, looked up, the tested form may be a part): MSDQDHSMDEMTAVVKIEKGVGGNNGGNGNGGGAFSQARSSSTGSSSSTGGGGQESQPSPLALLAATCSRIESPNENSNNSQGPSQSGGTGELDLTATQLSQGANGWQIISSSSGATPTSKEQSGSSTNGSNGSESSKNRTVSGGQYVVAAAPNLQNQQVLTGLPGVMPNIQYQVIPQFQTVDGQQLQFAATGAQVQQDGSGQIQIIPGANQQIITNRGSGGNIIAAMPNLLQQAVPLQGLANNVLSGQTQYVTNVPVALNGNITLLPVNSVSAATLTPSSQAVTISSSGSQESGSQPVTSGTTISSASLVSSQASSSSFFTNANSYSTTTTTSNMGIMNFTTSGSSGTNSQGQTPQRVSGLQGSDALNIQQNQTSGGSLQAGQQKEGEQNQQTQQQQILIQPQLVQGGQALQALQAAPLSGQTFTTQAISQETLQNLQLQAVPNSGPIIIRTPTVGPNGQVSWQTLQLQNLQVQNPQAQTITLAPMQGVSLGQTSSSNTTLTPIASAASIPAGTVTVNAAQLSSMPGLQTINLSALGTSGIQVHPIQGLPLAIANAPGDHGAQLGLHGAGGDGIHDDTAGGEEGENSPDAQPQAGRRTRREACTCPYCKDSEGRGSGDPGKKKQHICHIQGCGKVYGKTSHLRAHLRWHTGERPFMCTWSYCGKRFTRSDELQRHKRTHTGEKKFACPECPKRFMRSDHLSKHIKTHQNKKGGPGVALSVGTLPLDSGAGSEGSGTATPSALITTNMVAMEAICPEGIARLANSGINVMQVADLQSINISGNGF
Sequence of Nuclear receptor subfamily 1 group I member 3 (Homo sapiens) (Q14994 whole entry, looked up, the tested form may be a part): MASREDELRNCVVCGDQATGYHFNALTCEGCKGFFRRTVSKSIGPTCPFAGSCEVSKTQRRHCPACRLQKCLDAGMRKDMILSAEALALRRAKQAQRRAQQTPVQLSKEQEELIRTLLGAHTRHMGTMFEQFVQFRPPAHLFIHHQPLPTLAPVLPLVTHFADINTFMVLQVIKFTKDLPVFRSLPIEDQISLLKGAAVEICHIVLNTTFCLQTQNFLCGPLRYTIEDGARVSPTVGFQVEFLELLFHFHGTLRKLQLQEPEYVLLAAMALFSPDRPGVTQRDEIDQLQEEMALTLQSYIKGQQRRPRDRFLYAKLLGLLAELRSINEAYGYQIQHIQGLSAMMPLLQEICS

Brc1ccc(Br)c(Br)c1
inactive: [1] | [2] | [3] | [4] | [5] | [6] | [7] | [8] | [9] | [10] | [11] | [12]

CC(=O)OCCCc1ccccc1
active: [2] 27.4 µM
inactive: [1] | [4] | [13] | [5] | [6] | [7] | [8] | [9] | [10] | [14] | [15] | [12] | [16] | [17]

COc1ccc(N)c([N+](=O)[O-])c1
inactive: [1] | [2] | [3] | [4] | [5] | [6] | [7] | [8] | [9] | [10] | [11] | [18] | [15] | [12] | [16] | [19]

Cc1cc(S(=O)(=O)O)ccc1N=Nc1c(O)ccc2ccccc12
inactive: [1] | [2] | [4] | [13] | [5] | [6] | [7] | [9] | [14] | [15] | [12] | [16] | [17]
active: [10] 4.96 µM

CC(C)c1ccccc1O
inactive: [1] | [4] | [13] | [5] | [6] | [7] | [8] | [9] | [10] | [12]
active: [2] 81.1 µM

O=C1OC[C@H](Cc2cccc(O)c2)[C@H]1Cc1cccc(O)c1
active: [2] 5.12 µM | [11] 21.8 µM
inactive: [1] | [3] | [4] | [5] | [6] | [8] | [9] | [10] | [15] | [19]

NCC1CCCC(CN)C1 (stereo unspecified)
inactive: [1] | [2] | [4] | [13] | [6] | [7] | [8] | [9] | [10] | [11] | [14] | [15] | [16] | [19]

CC/C=C\CCOC(=O)CC
inactive: [1] | [2] | [4] | [13] | [5] | [6] | [7] | [8] | [9] | [10] | [15] | [12]

CC(C)(C)CC(C)(C)c1ccc(OCCOCC[N+](C)(C)Cc2ccccc2)cc1
inactive: [1] | [20] | [4] | [13] | [6] | [7] | [9] | [10] | [11] | [14] | [15] | [12] | [17] | [19]
active: [5] 8.35 µM | [8] 12 µM

CCCCC(CC)COC(=O)c1ccc(O)cc1 (stereo unspecified)
active: [2] 11.1 µM
inactive: [1] | [4] | [13] | [5] | [6] | [7] | [8] | [10] | [11] | [15] | [16] | [19]

OCCOCCN1CCN(C2=Nc3ccccc3Sc3ccccc32)CC1
inactive: [1] | [4] | [13] | [5] | [6] | [7] | [8] | [9] | [10] | [15] | [16]
active: [2] 7.41 µM | [11] 19.5 µM

C=CC(C)(O)CCC=C(C)C (stereo unspecified)
active: [2] 46.9 µM
inactive: [1] | [4] | [13] | [5] | [6] | [7] | [8] | [9] | [10] | [11] | [16] | [19]
